Screening data: PubChem BioAssay, National Center for Advancing Translational Sciences (NCATS)
Shown are actives, neighbours in structure and some others; about 21% of the full set was active somewhere.
CHX counter = Cycloheximide Counterscreen for Small Molecule Inhibitors of Shiga Toxin. cell reporter, cycloheximide protein synthesis inhibition counterscreen. max response, %. 300,000 compounds, 12% hits. AID 2314, 2010; in the data active = max response mostly above about 13%, no sharp cut-off; inactive = mostly below about 14%; also: read at 38.3 µM for the half of the compounds with a filed dose
Shiga toxin inh = A qHTS for Small Molecule Inhibitors of Shiga Toxin. AID 2315, 2010. 290,000 compounds, 9.2% hits. Vero cells, Shiga toxin protein synthesis inhibition reporter. inhibition, % at 38.7 µM; in the data active = inhibition mostly above about 28%, no sharp cut-off; inactive = mostly below about 43%
Pf growth 48h = Primary qHTS for delayed death inhibitors of the malarial parasite plastid, 48 hour incubation. 310,000 compounds, 5.9% hits. Potency, µM (titrated, usually from 28.7 µM), most hits filed as inhibitors. P. falciparum luciferase growth in erythrocytes, 48 h. AID 504832, 2011
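Compounds are pin-transferred into medium, infected erythrocytes (2% hematocrit, 0.1% parasitemia final) are added, and plates sit one parasite generation at 37 C in 5% CO2. Detection reagent is then added and luminescence measured.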
Pf growth 96h = Primary qHTS for delayed death inhibitors of the malarial parasite plastid, 96 hour incubation | P. falciparum luciferase reporter growth, 96 h | Potency, µM (highest dose often 28.7 µM), hits mostly inhibitors | 320,000 compounds, 6.9% hits
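Delayed-death screen, second-generation endpoint: infected erythrocytes, 2% hematocrit, 0.05% parasitemia final; 96 hours at 37 C, 5% CO2; luciferase detection reagent; luminescence decrease equals reduced growth.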
Numbers stand for hits; – = inactive; ? = inconclusive; · = no result shown; [ ] = another dose, or the depositor's remark. Unless noted, calls follow the shape of the dose curve; as a rule, active = well fitted inhibition curve with a large enough effect; inconclusive = small, poorly fitted or top-dose-only effect, or another doubt; inactive = no such curve, though single readings can be large or run the other way.

SMILES	CHX counter	Shiga toxin inh	Pf growth 48h	Pf growth 96h
CCOc1ccc(-c2cn3ccccc3n2)cc1[N+](=O)[O-]	37.6	66.8	–	–
CCOc1ccc(-c2nc(CSCC(=O)N3CCN(C(=O)c4ccco4)CC3)c(C)o2)cc1	24.9	93.9	·	?
CN(C)S(=O)(=O)n1cnc([C@@H]2[C@H]3C(=O)OC[C@@H]3C[C@@]23N=CN(Cc2ccccc2)C3=O)c1	·	·	–	?
Cc1ccc(C(C(=O)NCc2ccco2)N(C(=O)CNC(=O)c2cccs2)c2c(C)cc(C)cc2C)cc1 (stereo not given)	29	–	?	–
CC(Sc1cccc[n+]1[O-])C(=O)Nc1cccc([N+](=O)[O-])c1 (stereo not given)	16.3	–	–	–
COc1cnn(-c2ccc(C)cc2)c(=O)c1Cl	52	79	–	–
COc1ccc(C(=O)NC2CC(C)(C)Cc3occc32)cc1 (stereo not given)	–	–	–	–
S=C(NCC1CCCO1)N1CCN(Cc2ccccc2)CC1 (stereo not given)	–	–	–	?
Cc1cc(C(=O)COC(=O)CC2Sc3ccccc3NC2=O)c(C)n1-c1ccc2c(c1)OCO2 (stereo not given)	27.0	–	–	–
O=C1c2ccccc2NC2CCCCC12 (stereo not given)	–	–	1.9µM	–
CC[C@H](C)[C@H](N)C1=N[C@H](C(=O)N[C@@H](CC(C)C)C(=O)N[C@@H](CCC(=O)O)C(=O)N[C@@H](C(=O)N[C@H]2CCCCNC(=O)[C@@H](CC(N)=O)NC(=O)[C@@H](CC(=O)O)NC(=O)[C@@H](Cc3cnc[nH]3)NC(=O)[C@@H](Cc3ccccc3)NC(=O)[C@@H]([C@@H](C)CC)NC(=O)[C@@H](CCCN)NC2=O)[C@@H](C)CC)CS1	·	·	–	–
O=C(Cc1c(Cl)cccc1Cl)NCCc1ccc(Cl)cc1	–	–	–	–
Cc1cc(C(=O)CSc2nc3ccccc3o2)c(C)n1C1CC1	53	27	–	–
Cc1cc(NC(=O)c2cccc(S(=O)(=O)Nc3cccc(C(=O)O)c3)c2)no1	–	–	–	?
O=C(NCc1ccc(F)cc1)C(C(=O)NCc1ccc(F)cc1)c1ncc(C(F)(F)F)cc1Cl	–	–	–	?
Cc1cc(NC(=O)CCN2C(=O)/C(=C\c3ccccc3Cl)SC2=S)no1	–	–	–	0.033µM
O=C(N/N=C\c1ccccc1)c1sccc1-n1cccc1	26	49	–	–
COCC1CCCCN1C(=O)c1ccc2oc(CCc3ccccc3)nc2c1 (stereo not given)	37	94	–	?
O=C(Nc1ccccc1)N1CCC(c2ccccc2)C1 (stereo not given)	39.5	82.6	–	–
Cc1ccc(NC(=S)NC(=O)/C=C/c2ccco2)c(O)c1	60	–	–	–[1.15 µM]
CCOC(=O)Cc1csc(NS(=O)(=O)c2ccc(SC)cc2)n1	–	–	–	–
COC(=O)c1ccccc1NC(=O)c1ccccc1OC	–	–	–	–
C/C(N)=C(/C#N)C(=O)COC(=O)c1cccc(C)c1O	–	–	–	–
Cc1ccc(CNC(=O)c2ccc[nH]2)cc1	–	–	–	–
Cc1cccc(NC(=S)NC2CCCC2)n1	–	–	–	–
SMILES	CHX counter	Shiga toxin inh	Pf growth 48h	Pf growth 96h
O=C(Nc1ccccc1)c1ccncc1	–	–	–	–
CCn1c(=O)cc(SCC(=O)N2CCN(C)CC2)c2ccccc21	–	–	·	0.066µM
COc1ccccc1C1CC(c2ccco2)=NN1c1ccccc1 (stereo not given)	–	–	?	–
N#Cc1c(NC(=O)c2ccccc2)sc2c1CCCCC2	48	55	–	?
O=C(CSc1ccccc1)N1CCCC(Nc2ccccc2)C1 (stereo not given)	–	–	–	–
COCC(=O)Nc1cc(C(=O)Nc2cccc(C)c2C)ccc1Cl	14	–	–	·
CCC1CN(C(=O)N2CCC(C(=O)NCc3ccc(F)cc3)CC2)c2ccccc2O1 (stereo not given)	–	–	?	?
COc1ccc(CNC(=O)CSc2nc3ccc(C)cc3[nH]2)cc1	26	–	–	–
O=C(COC(=O)c1ccccn1)Nc1nc(-c2ccccc2)cs1	42	81	–	?
N#Cc1cn(-c2ccccc2)nc1-c1ccco1	–	–	–	–
Cc1ccccc1/C=C/C1=NCCN1	·	·	?	–
Cc1ncc([N+](=O)[O-])n1CC(=O)Nc1ccc(F)c(Cl)c1	–	–	?	–
O=C1CCn2nc(-c3ccc(Cl)cc3)cc2N1	44	79	–	?
Cc1ccc(C(=O)N(Cc2cccnc2)Cc2cc3cc(C)ccc3n3nnnc23)cc1	–	–	?	–
CC(=O)c1c(C)nc(-c2ccc(Cl)cc2)nc1N	43.9	96.0	–	–
CC1CCN(C(=O)CCNS(=O)(=O)c2ccc3c(c2)c(=O)n(C)c(=O)n3C)CC1	–	–	–	–
Cc1ccc(C)c(NC(=O)c2ccccc2O)c1	22.4	–	?	?
Cc1ccc2c(c1)C(=O)C1(O)CCN(c3ccccc3)C1=N2 (stereo not given)	36	–	·	·
